Assay results reported in PubChem BioAssay AID1645870 (National Center for Advancing Translational Sciences (NCATS), 2021).
Where “and” joins values, the source holds several entries; their conditions need not be identical. Equal values may be shown once. The whole screen tested about 59,000 compounds, of which about 1,500 (2.5%) were called active. About 10% were inconclusive and are not listed. Many of the other results were omitted from the sample, so actives are more common in it than they were. Unmarked numbers belong to inactive results. Calls come from the whole dose curve; as a rule, active = well fitted inhibition curve with a large enough effect; inconclusive = small, poorly fitted or top-dose-only effect; inactive = flat fitted curve, though single readings scatter.

Biological target: N-terminal Xaa-Pro-Lys N-methyltransferase 1 (Homo sapiens) (UniProt Q9BV86)
Sequence (Q9BV86 whole entry, looked up): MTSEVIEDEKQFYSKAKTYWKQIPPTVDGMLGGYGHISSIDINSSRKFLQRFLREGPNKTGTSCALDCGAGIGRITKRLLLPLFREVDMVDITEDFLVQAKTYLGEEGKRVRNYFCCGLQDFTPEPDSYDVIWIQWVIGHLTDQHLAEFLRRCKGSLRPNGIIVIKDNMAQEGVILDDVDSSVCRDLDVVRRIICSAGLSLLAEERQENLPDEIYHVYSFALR
Assay: Primary qHTS for Inhibitors of N-terminal methyltransferase 1 (NTMT1): MTaseGlo Assay; note: nearly all actives have a fitted effect of over 65% in size;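 for activity change, negative = inhibition: plate controls were DMSO vehicle for no effect and no enzyme for full effect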
Settings: NTMT1 MTase-Glo SAH luminescence, purified enzyme; series mostly up to 114 µM; activity change, negative = inhibition: at the top concentration
Description: Assay Submitter (PI): Rong Huang Ph.D.
Purdue University, West Lafayette, IN 47907
The N-terminal methytransferase 1 is the first methyltransferase that methylates protein alpha-N-amines and plays an important role in regulating cell mitosis, chromatin interactions and DNA repair. It is observed to be over-expressed in various cancer patient tissues like malignant melanoma and colorectal cancer tissues. Knockdown of NTMT1 in cancer cells causes cell mitotic defects and enhances sensitivity to DNA damaging chemotherapeutics. […] These critical cellular processes in which NTMT1 is implicated, coupled with emerging links to cellular dysfunction, strengthen the inference that NTMT1 is a compelling novel anticancer target. Progress have been made in understanding the molecular properties of NTMT1 and the biological consequences of protein alpha-N-terminal methylation, but there are no specific small molecule probes available for NTMT1 to fully characterize its MTase activity. To address this unmet need, a panel of assay is created and established to enable quantitative high-throughput screening (qHTS) for novel, potent, and selective small molecule NTMT1 inhibitors. Two orthogonal qHTS that use different reagents (ThioGlo vs. MTaseGlo) are developed for primary robotic screening against the NCATS chemical library of more than 400,000 small molecules. Identified inhibitors are reacquired, validated, and further characterized.
MTaseGlo Assay is a luminescence screen that measure the activity of methyltransferases based on the reaction product S-adenosyl homocysteine (SAH). The substrate SAM is converted to SAH upon enzyme activation. MTase-Glo reagent and detection solution convert SAH to ATP and measure the light from the luciferase reaction.
Materials: NTMT1 enzyme, substrate SPKRIA, control peptide RCC1-6 is provided by the Huang laboratory.
SEQUENCE No. (e.g., 1, 2, 3, etc.); […] (e.g., Cells, Incubation, Reagent, etc.); VALUE; DESCRIPTION
1; Enzyme; 3 uL; Dispense enzyme mixture (final concentrations of 125 nM NTMT1 and 100 uM SAM) into Greiner 1536-well white / solid bottom assay plate (Greiner Bio One, Monroe, NC).
2; Compounds; 23 nL; Compounds and controls were transferred via a Kalypsys Pin Tool (Wako USA) equipped with a 1536-slotted pin array (Wako Automation, Richmond, VA)
3; Incubation; 15 min; Incubate at room temperature
4; Substrate; 1 uL; Dispense 1 uL of substrate at final concentration of 1 uM. Buffer solution was dispensed in control wells. The assay plate was covered with metal lids.
5; Incubation; 30 min; Incubate at room temperature, protected from lights.
6; Reagent; 1 uL; Dispensed 5x MTase-Glo detection reagent (R) into the assay plate. The plate was covered with metal lids.
7; Incubation; 30 min; Incubate the assay plates at room temperature in the dark to allow for SAH to be converted to ADP.
8; Reagent; 5 uL; Dispense 5 uL of 1x MTase-Glo Detection Solution (R) to allow for ADP to be converted to ATP which was then detected with a luciferase reaction.
9; Centrifuge; 15 sec; Centrifuge the assay plate for 15 seconds at 1000 RPM.
10; Incubation; 30 min; Assay plates were incubation at room temperature in the dark.
11; Detection; Luminescence; Plates were read on ViewLux detector (PerkinElmer). Data were normalized to no-enzyme (0% activity) and no-inhibitor (DMSO; 100%) controls, and the resulting percent inhibition data were fitted to a 4-parameter Hill equation using GraphPad Prism.
Potency is the fitted concentration of half-maximal effect.

Going from C=CC(=O)Nc1ccc2ncnc(Nc3ccc(OCc4cccc(F)c4)c(Cl)c3)c2c1 to O=C(Nc1ccc(Cl)c(Cl)c1)Nc1nnc(-c2ccc(F)cc2)s1, the “activity change, negative = inhibition” value rises from -22% [at 57.5 µM] to 2.77% [at 57.5 µM].

Compared with COc1ccc(C2Nc3ccccc3C(=O)N2Cc2ccccc2)cc1COc1ccc(C(N)=O)cc1 (stereo unspecified), C[C@H](NC(=O)c1c(N)nn2cccnc12)c1cc2cccc(C#Cc3cnn(C)c3)c2c(=O)n1-c1ccccc1 is lower in “activity change, negative = inhibition” value: 16% [at 57.5 µM] for the first, 8.45% [at 57.5 µM] for the second.

Compared with CCN(CC)CCNC(=O)c1cc(S(C)(=O)=O)ccc1OC, CCOc1cc(C(C)(C)C)ccc1C1=N[C@@](C)(c2ccc(Cl)cc2)[C@@](C)(c2ccc(Cl)cc2)N1C(=O)N1CCN(CC(=O)N2CCOCC2)CC1 is higher in “activity change, negative = inhibition” value: 10.6% [at 57.5 µM] for the first, 23.9% [at 57.5 µM] for the second.

For COc1cc2ncnc(Nc3cccc(Cl)c3F)c2cc1OC(=O)N1CCN(C)C[C@H]1C, the Potency was 35.5 µM (active) and 39.8 µM (active).
For Cc1cc(NS(=O)(=O)c2cc3c(cc2F)NC(=O)CC3)ccc1F, the Potency was “inactive”.
For Cc1cc(C)c(/C=C2\C(=O)Nc3ccccc32)[nH]1, the Potency was “inactive”.
For Cc1[nH]c(/C=C2\C(=O)Nc3ccc(S(=O)(=O)Cc4c(Cl)cccc4Cl)cc32)c(C)c1C(=O)N1CCC[C@@H]1CN1CCCC1, the Potency was 11.2 µM (active).
For Cc1cccc(N2CCN(c3ccc(C(=O)O)cc3NC(=O)c3ccccc3F)CC2C)c1 (stereo unspecified), the Potency was 70.8 µM (active).
For CCC(C(=O)Nc1cccc(Cl)c1C)n1nc(-c2ccc(C)cc2)ccc1=O (stereo unspecified), the Potency was 79.4 µM (active).
In the case of CCN(CC)CCNC(=O)Cn1ncc2c3ccccc3n(Cc3ccccc3C)c2c1=O, the Potency is reported as 89.1 µM (active).
In the case of COc1ccc(OCC(=O)Nc2cccc(C(=O)OCc3cc(=O)n4nc(C)sc4n3)c2)cc1, the Potency is reported as 50.1 µM (active).
For CCN(CC)CCNC(=O)c1c(C)[nH]c(C=C2C(=O)Nc3ccc(F)cc32)c1C, the Potency was 44.1 µM (active).
For COc1ccc(-c2nc3c(c(SCC(=O)Nc4ccc(C(=O)O)cc4)n2)Cc2ccccc2O3)cc1, the Potency was 11.2 µM (active).
O=C(Nc1ccc(Cl)c(Cl)c1)Nc1nnc(N2CCNCC2)s1 was tested, and the Potency was 50.1 µM (active).

First: CNc1oc(-c2ccc(-c3ccccc3)cc2)nc1C#N
Second: CNc1oc(-c2cccc(Cl)c2Cl)nc1C#N
The “activity change, negative = inhibition” value of the first is higher: -2.96% for the first, -4.37% for the second.

Going from COc1ccc(C(=O)N(Cc2ccccc2)Cc2ccc(OC)c(COc3ccc(NC(C)=O)cc3)c2)c(O)c1 to COc1ccc(C2Nc3ccccc3C(=O)N2Cc2cccc(OC)c2OC)cc1COc1c(C)cc(NC(C)=O)cc1C (stereo unspecified), the “activity change, negative = inhibition” value falls from -0.368% to -0.852%.

First: O=C(Nc1ccc(S(=O)(=O)Nc2nccs2)cc1)C1CC(OCc2ccccc2)C1 (stereo unspecified)
Second: Cc1ccc(C(=O)Nc2ccc(S(=O)(=O)Nc3nccs3)cc2)cc1C
The “activity change, negative = inhibition” value of the first is higher: 3.69% for the first, -14.7% for the second.

First: O=C(CNC(=O)c1ccc(Cl)cc1Cl)OC(C(=O)Nc1cc(C(F)(F)F)ccc1Cl)c1ccccc1 (stereo unspecified)
Second: O=C(CNC(=O)c1ccc(Cl)c(C(F)(F)F)c1)OC(C(=O)Nc1cc(C(F)(F)F)ccc1Cl)c1ccccc1 (stereo unspecified)
The “activity change, negative = inhibition” value of the first is higher: 14.1% for the first, 6.81% for the second.

Compared with Cc1cn([C@H]2C[C@H](N[S+](=O)([O-])Cc3ccc(Cl)cc3)[C@@H](CO)O2)c(=O)[nH]c1=O, Cc1cc(N[S+](=O)([O-])c2ccc(NC(=O)Cc3ccc(F)c(C(F)(F)F)c3)cc2)no1 is higher in “activity change, negative = inhibition” value: 1.89% for the first, 11.7% for the second.

Going from O=C(Cc1ccc(Cl)c(Cl)c1)Nc1ccc([S+](=O)([O-])Nc2cccc([N+](=O)[O-])c2)cc1 to O=C(Nc1ccccn1)c1sc2ccc([N+](=O)[O-])cc2c1Cl, the “activity change, negative = inhibition” value falls from 5.18% to 3.22%.

Compared with O=S1(=O)N=C(Oc2cccc(Br)c2)c2ccccc21, COc1ccc(NC(=O)CSc2nc3ccccc3[nH]2)cc1 is higher in “activity change, negative = inhibition” value: -6.08% for the first, 3.79% for the second.

First: COC(=O)c1ccccc1NC(=O)c1ccc(C#N)cc1
Second: COC(=O)c1ccc(NC(=O)CSc2n[nH]c(-c3ccccc3)n2)cc1
The “activity change, negative = inhibition” value of the first is lower: -1.32% for the first, 7.74% for the second.

First: Cc1cccc(N2CCN(C(=O)c3cc4c(=O)oc5ccccc5c4s3)CC2C)c1 (stereo unspecified)
Second: Cc1c(Cl)cccc1NC(=O)N1CCN(C(=O)c2nsc3ccccc23)CC1
The “activity change, negative = inhibition” value of the first is lower: 1.45% for the first, 4.51% for the second.

Compared with Cc1ccccc1NC(=O)c1c(NC(=O)c2ccccc2F)sc2c1CCC(C)C2 (stereo unspecified), CC1=C(C(=O)Nc2ccccc2C)C(c2ccccc2Br)N=C(Nc2nc3ccccc3o2)N1 (stereo unspecified) is lower in “activity change, negative = inhibition” value: 22.5% for the first, 10.4% for the second.

Compared with O=C1CC(c2c[nH]c3ccc(F)cc23)C(=O)N1 (stereo unspecified), CN(C)CC(=O)NC1CCCc2c1cnn2-c1ccc(F)cc1F (stereo unspecified) is higher in “activity change, negative = inhibition” value: 7.14% for the first, 16.2% for the second.

Compared with Cc1ccc(-c2ccc(=O)n(CCNC(C)c3ccco3)n2)cc1 (stereo unspecified), Cc1nn2c(=O)cc(COC(=O)c3cccc(NC(=O)COc4ccccc4Cl)c3)nc2s1 is lower in “activity change, negative = inhibition” value: -3.03% for the first, -5.59% for the second.

Going from N#CN1CCC(NC(=O)c2ccc(F)cc2)CC1 to COc1cccc(C(=O)NC2CCN(C#N)CC2)c1, the “activity change, negative = inhibition” value rises from 10.9% to 12.7%.

Going from Cc1sc(NC(=O)Cc2ccc3c(c2)OCO3)nc1-c1ccc2c(c1)CCN2 to O=S(=O)(NC1CCN(S(=O)(=O)c2ccc3c(c2)OCCO3)CC1)c1c(F)cccc1F, the “activity change, negative = inhibition” value falls from 4.99% to 0.994%.

First: CCCN(CCC)CCCNC(=O)Cn1ncc2c3ccccc3n(Cc3ccccc3)c2c1=O
Second: CCN(CCCNC(=O)Cn1ncc2c3ccccc3n(C)c2c1=O)Cc1ccccc1
The “activity change, negative = inhibition” value of the first is lower: -15.4% for the first, 4.28% for the second.

Going from CCOc1ccc(CCNC(=O)c2cc3sccc3n2CCN2CCOCC2)cc1OCC to CCOc1cc2[nH]c(=O)n(Cc3ccc(C(=O)NCCN(CC)CC)cc3)c(=O)c2cc1OCC, the “activity change, negative = inhibition” value rises from -2.87% to 0.768%.

Going from CS(=O)(=O)c1ccc(C(=O)OCC(=O)N2CCC(c3ccccc3)CC2)cc1[N+](=O)[O-] to CCCCc1nn2c(=O)cc(COC(=O)c3cccc(NC(=O)COc4ccccc4)c3)nc2s1, the “activity change, negative = inhibition” value rises from 12.1% to 12.9%.

Compared with Cc1cc(Oc2ccc3nc(COc4ccc(CC5SC(=O)NC5=O)cc4)n(C)c3c2)cc(C)c1N (stereo unspecified), COc1ccc(C2=Nn3c(nnc3-c3ccccc3F)SC2)cc1OC is higher in “activity change, negative = inhibition” value: -20.2% for the first, 8.76% for the second.

First: O=C(Nc1ccc(Cl)c(Cl)c1)Nc1nnc(C2CCCCC2)s1
Second: O=C(Nc1nc(-c2ccccc2)cs1)c1ccccc1-n1cnnn1
The “activity change, negative = inhibition” value of the first is higher: 4.94% for the first, -8.17% for the second.

In the case of C=C1C[C@@H]2CC[C@@]34C[C@H]5O[C@H]6[C@@H](O3)[C@H]3O[C@H](CC[C@@H]3O[C@H]6[C@H]5O4)CC(=O)C[C@@H]3[C@@H](OC)[C@@H](C[C@H](O)CN)O[C@H]3C[C@H]3O[C@@H](CC[C@@H]1O2)C[C@@H](C)C3=C, the “activity change, negative = inhibition” value is reported as 19.2% [at 29.8 µM].
